About 83,000 compounds went through this panel and 20% of them were active in at least one assay; those are over-represented in the sample as a whole.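 Each cell line was grown in a 96-well plate and treated with one concentration of compound for 48 hours. Values below 10 were considered active.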 Activity calls are given as the source filed them.

The subject of the experiment is U251 CNS. The experiment is described as follows: NCI-60 one-dose screen, 48 h (100 = growth as untreated, 0 = no growth, -100 = all killed). The settings on record: 10 µM unless noted.
`NS(=O)(=O)c1ccc(-n2nc(-c3ccc(Cl)cc3)ccc2=O)cc1`: the growth is 104% (inactive).
As for `Nc1nc(Cl)cc(NCCCCNc2cc(Cl)nc(N)n2)n1`, the figure is 99.6% (inactive); as for `Fc1ccc(/C=N/n2c(-c3cc(Cl)cc(Cl)c3Cl)nn(CNc3ccc(Cl)nn3)c2=S)cc1`, 90% (inactive); as for `COc1cc(-c2nc3ccccc3s2)ccc1OCc1nc2n(n1)S(=O)(=O)c1ccccc1N2C`, 73.2% (inactive).
As for `Cc1c(Cl)ccc2c(C(=O)Cl)cc(-c3ccccc3)nc12`, the growth was 96.6% (inactive).
In the case of `CN1CCN(Cn2nc(-c3cc(Cl)cc(Cl)c3Cl)n(/N=C/c3ccc(Cl)cc3)c2=S)CC1`, the growth is 93.1% (inactive).
The figure for `COc1cc2nc(C(=O)N3CCCCC3)cc(Nc3ccccc3)c2cc1OC` is 102% (inactive); for `COc1ccccc1N1CCN(CC(O)COc2c(Br)c(Br)c(Br)c3c2OC(C)(C)C3)CC1` (centres undefined) it is 52.7% (inactive); for `COc1cc(Cn2cc3c(c2)-c2onc(CO)c2CC3)cc(OC)c1OC` it is 97.6% (inactive).
`CN1CCN(C(=O)/C=C/c2ccc([N+](=O)[O-])o2)CC1`: the growth was 90% (inactive).
Take `CC(C)C1(C(C)C)NC(=O)NC1=O`: the growth is 103% (inactive).
`COc1cc(/C=C/C(=O)c2c(C)n([O-])c3cc(C)c(C)cc3[n+]2=O)cc(OC)c1OC`: the growth was 45.8% (inactive).
`COc1cc(/C=C\c2cc(/C=C\c3ccc(O)c(OC)c3)n(C(=O)CNc3ccccc3OC)n2)ccc1O`: the growth is 53.4% (inactive).
As for `OCc1cn(-c2ccc(Cl)cc2)nc1-c1ccc(O)cc1`, the growth was 106% (inactive).
As for `CCc1c2cc(Cl)ccc2n2cc(Cc3ccccc3)[nH]c(=O)c12`, the figure is 99.5% (inactive); as for `Nc1ncnc2c1ccn2-c1cccc(NC(=O)c2cccc(C(F)(F)F)c2)c1`, 44.9% (inactive).
As to `COc1ccc(Cl)cc1NC(=O)c1cc2c([nH]1)-c1nc(NC(=O)C(C)(C)C)sc1CC2`, the growth is 9.52% (active).
Take `COc1ccc(-c2coc3c(CO)c(O)ccc3c2=O)cc1`: the growth was -58.9% (active).
The figure for `CC(=O)c1cc2c(c(O)c1C)C(=O)C(=O)c1c(O)cccc1-2` is -94.5% (active); for `O=C(Cn1c2ccccc2c2ccncc21)N/N=C\c1ccc2ccccc2c1` it is -25.9% (active); for `OC(COc1ccccc1Cl)CN1CCN(c2ccc(Cl)cc2)CC1` (centres undefined) it is 99.5% (inactive).
For `O=C(Nc1ccc(-n2ccc3c(NC(=O)c4ccccc4)nccc32)cc1)c1cccc(C(F)(F)F)c1`, the growth is 17.7% (inactive).
The figure for `Cc1cc(N2CCOCC2)nc(N(CCNc2ccnc3cc(Cl)ccc23)Cc2ccco2)n1` is 6.13% (active).
The figure for `CCCCC(=O)Nc1nc2ccc(SCCC)cc2s1` is 39.9% (inactive); for `COc1cc2ncnc(Oc3ccc(NC(=O)Nc4ccc(CN5CCOCC5)c(C(F)(F)F)c4)c4ccccc34)c2cc1OC` it is 42.6% (inactive).
`FC(F)(F)c1cccc([Si](F)(c2cccc(C(F)(F)F)c2)c2cccc(C(F)(F)F)c2)c1`: the growth is 72.1% (inactive).
Turning to `O=C(O)c1cccc(S(=O)(=O)c2ccccc2)c1`, the growth was 108% (inactive).
As for `C=C1C(=O)O[C@H]2[C@H]1CC/C(COC(=O)CCCC(=O)OC/C1=C/CC[C@@]3(C)O[C@H]3[C@H]3OC(=O)C(=C)[C@@H]3CC1)=C\CC[C@@]1(C)O[C@@H]21`, the figure is 48% (inactive); as for `Cc1c(F)cccc1NC(=O)c1sc2nc3c(cc2c1N)CCCCC3`, 56.3% (inactive).
On to `O=C(Nc1cccc([N+](=O)[O-])c1)Nc1cccc([N+](=O)[O-])c1`, for which the growth is 50.8% (inactive).
As for `O=C(N/N=C1\SCC(=O)N1c1ccccc1)c1cc(-c2cc3ccccc3o2)nn1-c1ccccc1`, the figure is 103% (inactive); as for `COc1cc(-c2nc(N)n(CC(=O)Nc3ccc(/C(C)=N\O)cc3)n2)cc(OC)c1OC`, 85.8% (inactive); as for `O=C(Cn1c2ccccc2c2ccncc21)N/N=C/c1c[nH]c2ccccc12`, 19.7% (inactive).
For `CCCN1C(=O)CSC1=Nc1ccc2cc3ccc(N=C4SCC(=O)N4CCC)cc3nc2c1`, the growth was 36.9% (inactive).
For the compound `CCc1cccc(C)c1NC(=O)c1sc2nc3c(cc2c1N)CCCCC3`, the growth is 24.1% (inactive).
The figure for `NC(=S)NNC1CCCCC1` is 93.6% (inactive); for `CC(C)(C)C(=O)Nc1nc2c(s1)CCc1ccn(S(=O)(=O)c3ccccc3)c1-2` it is 94.1% (inactive); for `Nc1ncnc2c1c(-c1ccc(Oc3ccccc3)cc1)nn2C[C@@H]1SSC[C@H]1O` it is 26.5% (inactive).
With `Cc1ccc[n+](CC(=O)c2cccc3ccccc23)c1`, the growth is 106% (inactive).

Values taken from PubChem BioAssay (NCI).
